Columns and labels:
Assay in all cases: PBM binding z-score (relative to random genomic background probes); higher = stronger binding; sequences stand for … in GC…GCGATTGACAGCGTAGAATGAAGG
[1] = system: RARb homodimer (NR concentration 270 nM)
Procedure, shortened: (§1)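 Custom Agilent 4×180K protein-binding microarrays carried double-stranded probes. Their 34-nt variable regions held direct-repeat seeds, single-nucleotide variants, half-site ablations and random human genomic background sequences. Arrays were incubated 1 h with ligand-free nuclear receptor dimers in PBS pH 7.4, 2% milk, 0.02% Triton X-100, 1 mM DTT, 0.2 mg/mL BSA and 0.4 mg/ml salmon testes DNA. Antibodies against each partner (one per run) detected binding, and scanned fluorescence was regression-normalized. Binding z-scores use random background probes as reference.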

[2] = system: RARg:RXRa (NR concentration 270 nM, RXRa partner concentration 90 nM)
Procedure, shortened: as §1

[3] = system: RARg homodimer (NR concentration 270 nM)
Procedure, shortened: as §1

[4] = system: RXRa DBDmut IVT, anti-RXR (DBD mutation: RXRa K156A/R161A, NR concentration 90 nM)
Procedure, shortened: as §1

[5] = system: RXRa homodimer (NR concentration 180 nM)
Procedure, shortened: as §1

[6] = system: THRa:RXRa (NR concentration 90 nM, RXRa partner concentration 90 nM)
Procedure, shortened: as §1

[7] = system: THRa homodimer (NR concentration 90 nM)
Procedure, shortened: as §1

[8] = system: VDR homodimer (NR concentration 270 nM)
Procedure, shortened: as §1

| Sequence | PBM binding z-score [1] | PBM binding z-score [2] | PBM binding z-score [3] | PBM binding z-score [4] | PBM binding z-score [5] | PBM binding z-score [6] | PBM binding z-score [7] | PBM binding z-score [8] |
| --- | --- | --- | --- | --- | --- | --- | --- | --- |
| ACTAGCAGGCCAAGTTTGAGTCACTCAAACAAAG | -0.195 | 0.0466 | 0.196 | -0.27 | -0.333 | -0.188 | -0.77 | -0.27 |
| ACAGACAGGTGAGTGAAAGTAACTCAGCTGGACG | -0.349 | 0.188 | 0.291 | -0.517 | 0.309 | -0.377 | -0.737 | -0.536 |
| TCGAGTAGTTTAGTCGGGGCATTCAGCCAACATA | 0.253 | -0.495 | -0.511 | 0.57 | -0.338 | 0.245 | 0.214 | 0.234 |
| ACAGACAGTTGATGAAGGTAACTCAGGCTATCAT | 0.387 | 0.00583 | 0.279 | 0.223 | 0.183 | 0.764 | 0.154 | 0.0979 |
| CCTAGCAGGCCAGAGTCACTCAAGCATTTCGCTT | -0.596 | -0.447 | -0.706 | -0.204 | -0.442 | -0.569 | -0.769 | -0.726 |
| ATCGAAAGGTCGAAGGTGAGTATCCCCACCCGAA | 2.43 | 3.95 | 3.71 | 0.658 | 4.73 | 2.36 | 0.377 | 0.132 |
| CCAGACAGGTGACAAGGTAACTCAGCCTCGATTA | 0.759 | 0.862 | 0.728 | 0.06 | 0.446 | 1.24 | 0.784 | -0.45 |
| CGAACTAGGTCAAGTACAGTGAATCTCCGCACGC | 3.33 | 4.45 | 5.13 | 2 | 3.13 | 3.03 | 1.56 | 1.45 |
| CCTAGCAGGGCAGGGTCACTCAAGCATTTCGCTT | 3.05 | 3.61 | 3.01 | 0.33 | 4.08 | 2.8 | 0.567 | 1.75 |
| CCTGCTAGCTCATGGTCAGCTAATCTACAGTATG | -0.424 | -0.342 | -0.0465 | -0.0856 | -0.437 | -0.44 | -0.771 | -0.81 |
| AGATCGAGGGCAATGAGTTGATAGCACGGGTGGC | 1.18 | 0.862 | 1.38 | 1.73 | 0.854 | 0.856 | 0.0154 | 2.44 |
| AATACAGGGTCATCGTAGGCCATAGTACGCACAG | 3.72 | 5.77 | 4.97 | 3.55 | 6.52 | 4.94 | 1.54 | 3.64 |
| CGTTAAAGTTCAAGGTAACGTAACAGAAAGCAGC | 3.54 | 4.91 | 5.74 | 4.35 | 3.98 | 2.78 | 1.23 | 3.34 |
| GCTAGTTGGTCAGTAACAGGTCACACACCGGTCG | 3.38 | 2.86 | 2.06 | 0.0356 | 2.11 | 2.13 | 1.06 | 0.753 |
| CTATCAAGGTGAACAAGGTCGTTGATTACTATTC | 1.7 | 1.76 | 1.54 | 1.5 | 1.7 | 3.12 | 1.85 | 2.72 |
| GCCTACGGGTCAAAGGTTATAGCATGAATAGAAT | 3.15 | 6.82 | 4.24 | 1.55 | 9.55 | 3.62 | -0.143 | 1.08 |
| TTACCAAGGTGAAGGTCGTTGAACCCTCTGTAGA | 2.16 | 1.94 | 1.52 | 0.243 | 3 | 2.74 | 1 | 1.63 |

| Sequence | PBM binding z-score [1] | PBM binding z-score [2] | PBM binding z-score [3] | PBM binding z-score [4] | PBM binding z-score [5] | PBM binding z-score [6] | PBM binding z-score [7] | PBM binding z-score [8] |
| --- | --- | --- | --- | --- | --- | --- | --- | --- |
| CCTCGGAGGACAACAGGAGGTCCGAGCTGCCAGA | 0.279 | 0.372 | 0.854 | -0.16 | -0.455 | 0.4 | -0.324 | -0.197 |
| TTTCAAAGTTCAAAGGTAACGTAAGTATCCACAC | 3.87 | 6.29 | 5.88 | 4.68 | 7.2 | 3.58 | 0.252 | 4.68 |
| CAAACTAGGTCAAGGTCAATGTCGGTTTGTGCCA | 5.09 | 5.85 | 6.81 | 2.94 | 5.18 | 4.41 | 3.82 | 4.11 |
| CCAGACAGGTGAGAAGGTAACTTAGCCTCGATTA | 0.632 | 0.486 | 0.577 | -0.104 | 0.246 | 0.524 | 0.316 | 0.118 |
| CAAACTAGGTCATTGACAGGACAGTGAATAGTAA | 2.83 | 4.74 | 4.67 | 2.28 | 2.89 | 2.91 | 1.01 | 1.51 |
| CGAACGAGGGCATGAATTGATAGCAAATGCCGAT | 0.244 | 0.899 | 1.3 | 2.24 | 0.708 | 0.857 | -0.496 | 0.297 |
| AGAATGAGGTTATTAAGATCAGCGAATTGCGGTC | 0.651 | 1.02 | 0.64 | 1.95 | 1.43 | 2.07 | 0.43 | 0.913 |
| TTATATAGGTAAAGGTGAAAGTCGAACGATATGA | 1.64 | 1.68 | 1.27 | -0.41 | 2.15 | 1.44 | -0.395 | -0.389 |
| ATCTCTAGGTAAAGATAGTTCAGTGATTGCAAAT | 1.2 | 0.619 | 0.722 | 0.503 | 0.395 | 0.879 | 0.445 | 0.789 |
| CCTACTGGGCCAAAGGTCAATGATTCCAATGCTC | 4.35 | 5.54 | 4.85 | 0.831 | 5.74 | 3 | 0.607 | 1.25 |
| CGAACGAGGGCATGTGTTGATAGCAAATGCCGAT | 0.926 | 1.08 | 1.7 | 2.64 | 0.745 | 1.03 | 0.0176 | 1.44 |
| ACTATTAGTTGACTTAGGGCAACAGATACGACGC | 0.775 | 0.939 | 1.03 | 0.406 | 0.426 | 1.48 | 0.0505 | 0.162 |
| TCACCAAGGTGAGCTGAGGTCGTTGATCCAACTC | 1.5 | 1 | 0.829 | 0.546 | 1.28 | 4.7 | 1.49 | 1.64 |
| CCTTACGGGTCACGAGGTTATTGCACGACGAGCG | 4.19 | 6.12 | 5.46 | 1.83 | 7.15 | 3.67 | 1.4 | 2.55 |
| TCGTGTAGGTTACCAATGGGGCATTCAGCTTTCT | 1.15 | 1.46 | 0.613 | 0.901 | 0.634 | 0.276 | 0.371 | -0.0857 |
| CCGAGTAGGTTATGGGGCATTCAAGCAACGGTGA | 0.855 | 0.557 | 0.579 | 0.355 | 0.617 | 0.205 | 0.0762 | 0.0962 |
| TCTAGCAGGCCAGAGGCTCACTCAAGAGGTACGG | -0.995 | -0.48 | -0.695 | -0.462 | -0.277 | -0.767 | -1.59 | -1.07 |

Source: the supplement of paper PMC6555819
